Experimental data from PubChem BioAssay (NCI).
Several values for one entry are separate records, joined by “and”; a condition that tells them apart may be missing. Identical values can stand only once. The panel holds about 83,000 compounds, 20% with a hit somewhere; the sample as a whole holds those more often.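 Compound tested at a single concentration for 48 hours in 96-well plates; a percent growth value below 10 was scored as active.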 Values without a mark were called inactive. Activity calls are given as the source filed them.

Columns and labels:
Experiment in all cases: NCI-60 one-dose screen, 48 h (100 = growth as untreated, 0 = no growth, -100 = all killed)
NCI-H23 lung = test system: NCI-H23 lung
NCI-H226 lung = test system: NCI-H226 lung
NCI-H322M lung = conditions: 10 µM
HOP-62 NSCLC = test system: HOP-62 NSCLC
NCI-H460 lung = test system: NCI-H460 lung
HOP-92 NSCLC = test system: HOP-92 NSCLC
NCI-H522 lung = conditions: 10 µM unless noted
A549/ATCC NSCLC = test system: A549/ATCC NSCLC
786-0 renal = test system: 786-0 renal
COLO 205 colon = test system: COLO 205 colon

Row | SMILES | growth (NCI-H23 lung; 10 µM) | growth (NCI-H226 lung; 10 µM) | growth (NCI-H322M lung) | growth (HOP-62 NSCLC; 10 µM) | growth (NCI-H460 lung; 10 µM) | growth (HOP-92 NSCLC; 10 µM) | growth (NCI-H522 lung) | growth (A549/ATCC NSCLC; 10 µM) | growth (786-0 renal; 10 µM) | growth (COLO 205 colon; 10 µM) | growth (NCI-H23 lung; 100 µM) [%] | growth (NCI-H226 lung; 100 µM) [%] | growth (HOP-62 NSCLC; 100 µM) [%] | growth (NCI-H460 lung; 100 µM) [%] | growth (HOP-92 NSCLC; 100 µM) [%] | growth (A549/ATCC NSCLC; 100 µM) [%] | growth (786-0 renal; 100 µM) [%] | growth (COLO 205 colon; 100 µM) [%]
1 | OC(CN1CCCC2CCCCC21)c1cc2ccccc2c2ccccc12 (centres undefined) | 12.6% | 39.3% | 49.4% | 11.2% | 7.08% (active) | 25.1% | 80.1% | 51.5% | -11.6% (active) | -73.2% (active) |  |  |  |  |  |  |  | 
2 | CCCCCCCCCCCCCCCCCCOCC(COP(=O)([O-])OCC[N+](C)(C)C)OC (centres undefined) | 89.1% | 93.9% | 107% | 44% | 46.4% | 59.9% | 73% | 97.5% | 87.6% | 2.62% (active) |  |  |  |  |  |  |  | 
3 | CN(C)C(=S)SC(=S)N(C)C | 92.1% and 108% | 104% | 101% and 86% | 112% and 103% | 98.7% and 91.3% | 97.9% and 108% | 77.4% and 61.1% | 95.9% and 86.6% | 96.7% and 105% | 81.5% and 49.1% |  |  |  |  |  |  |  | 
4 | NNc1ccc2ccccc2c1 | 87.9% and 94.4% | 87.3% and 85.8% | 83% and 97.3% | 81.1% and 97.4% | 105% | 97% and 95.6% | 79.5% and 98.6% | 102% and 106% | 99.8% and 98.3% | 94% and 109% |  |  |  |  |  |  |  | 
5 | CCN1/C(=C/C=C/C=C/c2sc3ccccc3[n+]2CC)Sc2ccccc21 | -22.8% (active) | 11.8% |  | -29% (active) | -69.7% (active) | -28.3% (active) | -57.6% (active) | -64.5% (active) | -57.6% (active) | -87.7% (active) |  |  |  |  |  |  |  | 
6 | CO[C@H](C(=O)[C@@H](O)[C@@H](C)O)[C@@H]1Cc2cc3cc(OC4CC(OC5CC(O)C(O)C(C)O5)C(O)C(C)O4)c(C)c(O)c3c(O)c2C(=O)[C@H]1OC1CC(OC2CC(OC3CC(C)(O)C(O)C(C)O3)C(O)C(C)O2)C(O)C(C)O1 (some centres undefined) | -28.9% (active) | 10.8% |  | 7.51% (active) | 2.6% (active) | -1.5% (active) | -44.7% (active) | 2.67% (active) | 2.93% (active) | -67.5% (active) |  |  |  |  |  |  |  | 
7 | Clc1cc(Cl)c(Cl)nn1 | 105% | 99.8% | 109% | 94.2% | 99% | 91.9% | 80.7% | 57.9% | 99.4% | 120% |  |  |  |  |  |  |  | 
8 | CC(=O)Nc1cc(C)ccc1C | 95.1% | 98.7% | 96% | 107% | 106% | 106% | 96.1% | 100% | 106% | 102% |  |  |  |  |  |  |  | 
9 | COc1cccc2c1C(=O)c1c(O)c3c(c(O)c1C2=O)C[C@@](O)(C(C)=O)C[C@@H]3OC1CC(N)C(O)C(C)O1 (some centres undefined) | -40.5% (active) | -6.94% (active) |  | -26.1% (active) | -25.3% (active) | -25.2% (active) | -52% (active) | -29.9% (active) | -18.5% (active) | -54.3% (active) |  |  |  |  |  |  |  | 
10 | O=c1ccn(C2CC(O)C(COC(c3ccccc3)(c3ccccc3)c3ccccc3)O2)c(=O)[nH]1 (centres undefined) | 101% | 91.7% |  | 89.2% | 91.2% | 87.8% | 53.6% [100 µM] | 74.8% | 82% | 114% | 69.2 | 36.2 | 72 | 39.4 | 25.4 | 44 | 65.5 | 59.4
11 | CC[N+](CC)=c1ccc2nc3c(cc(N)c4ccccc43)oc-2c1 | -41.8% (active) | -48% (active) | -46.5% (active) | -69% (active) | -57.4% (active) | -60.3% (active) | -48.4% (active) | -19.4% (active) | -79% (active) | -44.4% (active) |  |  |  |  |  |  |  | 
